# Shown are actives, neighbours in structure and some others; about 4.5% of the full set was active somewhere.
# CSC inhib: cancer stem cell inhibition | inhibition, % at 7.5 µM | hit rate 1.1% among 300,000 | cancer stem cell-like cells viability, luminescence | AID 2717; in the data active = inhibition above about 75%; tested in HMLE shEcad cells
# Gli-Sufu block: antagonists of Gli-Sufu signaling; hit rate 0.74% among 340,000; Sufu-KO-LIGHT fibroblasts, Gli luciferase reporter luminescence; inhibition, % at 5 µM;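 active = inhibition above about 55%, limit read from the data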;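 note: 0% = DMSO-treated cells and 100% = wells with medium but no cells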
# Beta cell apopt: beta cell apoptosis inhibition | INS-1E cytokine-induced death, ATP luminescence, 48 h; percent of positive-control rescue, neutral wells zero | protection from apoptosis, % (test concentration not listed) | hit rate 0.8% among 300,000;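 active = Every replicate reaches about 75%, or at least half do and their mean reaches it too, limit read from the data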;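 note: 0% = cytokine-treated negative control wells and 100% = positive control rescue; higher means more ATP so stronger rescue from cytokine killing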
# Mdm2-MdmX inh: inhibitors of human Mdm2/MdmX interaction; SaOS-2 split-luciferase Mdm2/MdmX complementation, luminescence; inhibition, % at 8 µM; hit rate 3% among 330,000;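 active = inhibition of at least 50% at 8 µM in the primary screen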
# Target sequence (O15151 whole entry, looked up): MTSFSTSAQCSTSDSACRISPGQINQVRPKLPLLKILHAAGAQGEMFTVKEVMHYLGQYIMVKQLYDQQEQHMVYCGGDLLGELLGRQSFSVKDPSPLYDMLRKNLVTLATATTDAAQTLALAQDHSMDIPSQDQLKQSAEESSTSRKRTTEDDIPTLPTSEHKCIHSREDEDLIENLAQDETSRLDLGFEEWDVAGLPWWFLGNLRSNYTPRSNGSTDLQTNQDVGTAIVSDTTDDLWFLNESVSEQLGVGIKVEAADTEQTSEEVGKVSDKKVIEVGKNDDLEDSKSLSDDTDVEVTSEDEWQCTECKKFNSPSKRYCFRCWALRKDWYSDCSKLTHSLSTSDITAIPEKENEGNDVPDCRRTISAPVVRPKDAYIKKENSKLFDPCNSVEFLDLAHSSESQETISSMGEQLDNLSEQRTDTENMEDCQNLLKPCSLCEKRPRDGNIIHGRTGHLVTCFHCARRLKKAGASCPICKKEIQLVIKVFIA
# Target sequence (Q00987 whole entry, looked up): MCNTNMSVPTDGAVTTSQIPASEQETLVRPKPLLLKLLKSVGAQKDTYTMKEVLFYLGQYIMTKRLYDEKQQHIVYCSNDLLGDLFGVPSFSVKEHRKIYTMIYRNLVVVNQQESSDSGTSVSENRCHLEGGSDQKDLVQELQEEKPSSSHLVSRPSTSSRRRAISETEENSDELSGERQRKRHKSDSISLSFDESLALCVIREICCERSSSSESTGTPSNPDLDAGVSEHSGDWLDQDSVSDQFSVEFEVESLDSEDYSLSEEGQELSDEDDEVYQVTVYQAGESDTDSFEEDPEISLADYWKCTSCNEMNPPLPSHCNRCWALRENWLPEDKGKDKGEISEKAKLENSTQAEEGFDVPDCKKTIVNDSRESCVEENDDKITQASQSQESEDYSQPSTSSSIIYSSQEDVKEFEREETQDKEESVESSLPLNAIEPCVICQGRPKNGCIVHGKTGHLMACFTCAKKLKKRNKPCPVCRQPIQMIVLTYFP
# Jurkat NFkB inh: lowers PMA/ionomycin-induced NF-kB signal in Jurkat cells | PMA/ionomycin-induced NF-kB luciferase reporter, luminescence | inhibition, % at 4 µM | hit rate 0.53% among 330,000; in the data active = inhibition above about 50%
# 697 NFkB inh: inhibitors of the PMA/ionomycin-induced NF-kB reporter in 697 B cells; 697 B-cell NF-kB luciferase reporter, 16 h; inhibition, % at 4 µM; hit rate 0.33% among 330,000; AID 435022; in the data active = inhibition above about 35%
# Mdm2-MdmX conf: confirmation of human Mdm2/MdmX interaction inhibitors; shares compounds with Mdm2-MdmX inh; inhibition, % at 8 µM; Mdm2-MdmX binding, luminescent assay; AID 489028; hit rate 55% among 10,000; in the data active = inhibition above about 40%
# Full FLuc ctr: counter-screen for Mdm2/MdmX inhibitors: full-length luciferase; inhibition, % at 8 µM; shares compounds with Mdm2-MdmX inh; hit rate 77% among 6,200; AID 504607; SaOS-2 full-length luciferase counterscreen, luminescence;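 active = mean inhibition at 8 µM reaching about 37%, which flags the compound as non-specific, limit read from the data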;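 note: p53-null SaOS-2 cells with luciferase driven by a doxycycline-inducible promoter; compound on cells about two nights before reading with doxycycline added after day one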
# Numbers without * were called inactive; ? = inconclusive; / = no result shown.
SMILES,CSC inhib,Gli-Sufu block,Beta cell apopt,Mdm2-MdmX inh,Jurkat NFkB inh,697 NFkB inh,Mdm2-MdmX conf,others
O=C(CNc1cccc2ccccc12)N/N=C/C(Br)=C/c1ccccc1,47,1,-9,59*,49,-129,37,Full FLuc ctr=47*
CC(=O)Nc1ccc(/C(C)=N/Nc2nc(Nc3cccc4ccccc34)nc(N3CCOCC3)n2)cc1,-3,40,68,54*,-7,29,28,
CCCCCn1c(=O)[nH]c2cc(C(=O)NCCCN3CCCCC3CC)ccc2c1=O (stereo not drawn),-11,1,-7,34,22,-19,/,
Fc1ccccc1-c1nnc2ccc3ccccc3n12,-16,7,-1,33,0,-5,/,
COc1ccc(CCN=C(N)C(C)c2ccccc2)cc1OC (stereo not drawn),-11,3,-1,15,-6,13,/,
CNC[C@H](CC1CCCCC1)NC[C@H](CO)NCCc1cccc(C(F)(F)F)c1,132*,14,36,99*,30,2,97*,Full FLuc ctr=58*
CC(C)(C)OC(=O)N[C@H](C(=O)OC(C)(C)C)c1ccc2ccccc2c1,-8,-3,5,-7,-3,5,/,
CC(C)C[C@H](NC(=O)c1nc[nH]c1C(=O)N[C@@H](CC(C)C)C(=O)OCc1ccccc1)C(=O)OCc1ccccc1,26,41,0,58*,10,2,0,
OCc1ccc(O)c2ncccc12,-3,22,107*,86*,32,-54,82*,Full FLuc ctr=43*
COc1cccc(Cl)c1NC(=O)N1CCN(c2cc(C)nc3ccccc23)CC1,15,40,7,55*,20,19,24,
O=C(NS(=O)(=O)Nc1ccccn1)c1c[nH]c2ccccc12,-9,0,-7,13,7,-16,/,
COc1cc(C#N)ccc1OCC(=O)N1CCc2ccccc2C1,-21,27,4,8,2,4,/,
Cc1cc(C)n(CCC(=O)N2CCc3ccccc32)n1,-10,5,-2,1,8,-12,/,
COc1ccc(CNC(=O)C2CCN(S(=O)(=O)c3ccc4c(c3)CC(C)N4C(=O)C3CC3)CC2)cc1 (stereo not drawn),-14,-8,-1,40,15,11,/,
O=S(=O)(c1ccc(Cl)c(NC(=S)N/N=C/c2ccc(O)cc2)c1)N1CCOCC1,6,11,4,1,1,1,/,
O=C(Nc1ccnc(-c2ccncc2)n1)c1ccc(Cl)cc1,2,2,-1,8,10,3,/,
O=C1NCN(c2ccccc2)C12CCN(CCCC(c1ccc(F)cc1)c1ccc(F)cc1)CC2,78*,/,1,99*,-2,3,52*,Full FLuc ctr=73*
Cc1ccccc1-n1ncc(C(C)NS(=O)(=O)c2ccccc2Cl)c1C (stereo not drawn),8,2,-3,15,-1,16,/,
COC(=O)c1sc2nc(C)nc(SCC(=O)C(C)(C)C)c2c1C,3,35,13,-23,-17,-55,/,
COc1ccc(-c2nnc(SCC(=O)O)n2Cc2ccccc2)cc1,-27,-5,-5,16,-4,-11,/,
COc1ccc(CCn2c(C)c(C(C)=O)c(C(C)=O)c2C)cc1OC,-2,-11,-5,-11,6,-4,/,
Cc1ccc(Cl)cc1N1CCN(CC(=O)Nc2ccc(CN3CCCCC3)cc2)CC1,-10,9,13,69*,-9,-12,43*,Full FLuc ctr=60*
Cc1cc(C)cc(NC(=O)CSc2nc3[nH]ncc3c(=O)[nH]2)c1,54,-36,/,60*,13,-4,62*,Full FLuc ctr=50*
COc1ccc(-c2oc3ccccc3c2C#Cc2cncn2C)cc1,103*,16,5,72*,18,-50,61*,Full FLuc ctr=44*
CCCCCn1c(N2CCC(Cc3ccccc3)CC2)nc2c1c(=O)[nH]c(=O)n2C,118*,14,20,58*,-2,-38,5,
SMILES,CSC inhib,Gli-Sufu block,Beta cell apopt,Mdm2-MdmX inh,Jurkat NFkB inh,697 NFkB inh,Mdm2-MdmX conf,others
CC1CCc2c(sc(NC(=O)CCc3nc4ccccc4c(=O)[nH]3)c2C#N)C1 (stereo not drawn),23,32,11,72*,6,9,71*,Full FLuc ctr=60*
Cc1oc(-c2ccccc2)nc1C(=O)O,-11,5,-8,77*,4,-11,-20,
CCOc1ccc(-n2c(SCc3cc(=O)oc4cc(C)ccc34)nnc2-c2cccnc2)cc1,-3,/,8,8,-1,-36,/,
O=C(c1ccc(F)cc1)N1CCC(C(=O)N2CCN(S(=O)(=O)c3cccc(Cl)c3)CC2)CC1,-5,1,2,13,0,-8,/,
COc1cccc(CNCCc2c[nH]c3ccccc23)c1OCc1ccc(F)cc1,15,-2,24,68*,-3,22,38,
Cc1cccc(-n2nc(C(=O)c3ccco3)cc(-c3nc4ccccc4[nH]3)c2=N)c1,19,44,30,26,-19,-65,/,
CCOC(=O)c1nn(-c2ccc(Br)cc2)cc1C(=O)c1cccc2ccccc12,-11,-55,-2,62*,-15,-230,5,
Cn1c(CNC(=O)c2ccco2)nnc1SCCOc1ccccc1,/,19,/,14,3,-5,/,
CCOC(=O)N1CCN(c2ccnc3cc(Cl)ccc23)CC1,-1,43,1,-6,8,19,/,
Cc1ccc(C)c(S(=O)(=O)N2CCN(C(=O)c3ccc(OCc4c(C)noc4C)cc3)CC2)c1,-10,6,6,19,18,0,/,
Cc1ccc(N/N=C(\C#N)C(=O)c2ccsc2)cc1,54,5,14,-1,0,-32,/,
CCn1ncc(CN2CCC(C(=O)Nc3cccc(-c4cccc(F)c4)c3)CC2)c1C,/,22,/,33,-5,7,/,
CC(=O)C1C(c2ccc([N+](=O)[O-])cc2)c2c(noc2C)CC1(C)O (stereo not drawn),15,5,-2,0,-22,-5,/,
Cc1ccc(NC(=O)c2cnc(N3CCN(c4ccccn4)CC3)c3ccccc23)c(Br)c1,14,33,32,/,/,/,/,
COc1ccc(C=C2C=C(C(C)(C)C)C(=O)C(C(C)(C)C)=C2)cc1OC,?,28,-4,100*,-38,-82,18,
CCC1N=C(SC)NC(C)=C1C(=O)c1ccccc1 (stereo not drawn),2,-20,-10,15,1,0,/,
Fc1ccc(-n2cc(-c3ccccc3)c3c(N4CCOCC4)ncnc32)cc1,54,/,-6,63*,34,-34,59*,Full FLuc ctr=67*
COc1ccc(CCCC(=O)NCc2ccccc2)cc1C,48,-3,-3,53*,41,-22,48*,Full FLuc ctr=71*
O=C1C(Cl)=C(Nc2cccc(O)c2)C(=O)N1Cc1ccccc1,-4,13,1,52*,14,17,21,
